Laboratory results as given in PubChem BioAssay (NCI).
Compounds without any hit were thinned out: in the full panel of roughly 83,000, 20% have a hit.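 Plates (96-well) were seeded with cells, treated with compound at one concentration, and incubated for 48 hours before percent growth was determined.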 Active and inactive are the calls of the source. The calls were made as follows: active = growth percent below 10; inactive = the rest.

test system: HL-60(TB) leukemia; assay: NCI-60 one-dose screen, 48 h (100 = growth as untreated, 0 = no growth, -100 = all killed); settings: 10 µM unless noted

Row | Structure (SMILES) | growth
1 | CN1CCN(C(=O)c2c3c(n4ccccc24)C(=O)c2ncccc2C3=O)CC1 | 53.4% (inactive)
2 | CCOC(=O)c1cnn2c3ccccc3n(S(=O)(=O)c3ccc(OC)cc3)c12 | 4.77% (active)
3 | CCc1ccc(C(=Nc2ccc(N(C)C(=O)CN3CCN(C)CC3)cc2)c2c(O)[nH]c3ccc(C(=O)OC)cc23)cc1 | -67% (active)
